This is an account of results in paper PMC4552634, “A New Set of Chemical Starting Points with Plasmodium falciparum Transmission-Blocking Potential for Antimalarial Drug Discovery” (PLoS ONE, 2015).

Read-outs that look alike come from different tables or passages of the source. In all, about 13,000 compounds went through this assay and about 3,200 (25%) showed an effect of 50% or more. The list shows a part of the results.

This experiment relates to P. falciparum stage V gametocytes. Set-up: BacTiter-Glo ATP luminescence viability of purified stage V gametocytes in 384-well plates, per cent inhibition versus DMSO. As to conditions: 48 h, 5 µM, inhibitor.

Regarding `Cc1ccc(Nc2nccc(Nc3ccc4c(C)[nH]nc4c3)n2)cc1F` [TCMDC-138542], the % Inhibition (commonly the change of the read-out against control, counted positive when it falls) was -63.2%. As for `CC(C)(C)C(=O)Nc1c(-c2cc(=O)oc3cc4c(cc23)CCC4)oc2ccccc12` [TCMDC-125081], the “% Inhibition” value is 76.3%. In the case of `CC(C)(C)c1ccc(CNC(=O)COc2ccc(-c3nnc(-c4cccc([N+](=O)[O-])c4)o3)cc2[N+](=O)[O-])cc1` [TCMDC-134986], the “% Inhibition” value was -5.433%. Regarding `COc1ccc(-c2nc(NC(=O)CSc3ccccc3)sc2C)cc1` [TCMDC-123814], the “% Inhibition” value stood at 23.99%. The same measure, in the same setting: as for `CCc1nc(N)nc(N)c1-c1cccc(Cl)c1` [TCMDC-137371], the figure is -15%; as for `CN(C)c1ccc(OCCCCCCOc2ccccc2)cc1` [TCMDC-138000], -96.23%. As to `O=C(NCc1cccc(F)c1)Nc1ccc(-c2cccc(-c3nc4ccc(F)cc4[nH]3)c2)cc1` [TCMDC-133296], the “% Inhibition” value is given as 0.06231%. On to `COC(=O)c1ccc(NC(=O)Nc2ccc(Cn3ncc(N4CCCNCC4)c(Cl)c3=O)cc2)cc1` [TCMDC-133315], for which the “% Inhibition” value is on record as -30.5%. On the same count and under the same terms, as for `CC(C)(C)c1cc(C(=O)N2CCN(c3ncccc3C(F)(F)F)CC2)n(Cc2ccccc2)n1` [TCMDC-134142], the figure is 2.354%. In the case of `COc1ccc(S(=O)(=O)N2CCOCC2)cc1NC(=O)c1cc2ccccc2o1` [TCMDC-124328], the “% Inhibition” value was -2.829%. As for `CC(=O)Nc1ccc(CN(Cc2ccc(C)cc2)Cc2cccc(Oc3ccccc3)c2)cc1` [TCMDC-140147], the “% Inhibition” value worked out at 4.246%. For the molecule `Cc1cc(N[C@@H](Cc2ccccc2)C(=O)NCc2cccs2)nc(NCCc2cccnc2)n1` [TCMDC-134819], the “% Inhibition” value was determined as 56.43%.

Take `CC(C)(C)c1ccc(CNC(=O)/C=C/c2ccc(CNC3CCNCC3)cc2)cc1` [TCMDC-140773]: the “% Inhibition” value was 88.02%.

As to `Cc1ccc(Nc2nc3cc(Nc4ccnc(Nc5cccc(CS(C)(=O)=O)c5)n4)ccc3o2)cc1` [TCMDC-141957], the “% Inhibition” value is recorded as -56.36%. For the molecule `Nc1n[nH]c(-c2ccccc2Nc2ccnc3cc(-c4nccs4)ccc23)n1` [TCMDC-138301], the “% Inhibition” value is recorded as 14.85%. On to `CC1(CCCCN2CCC(c3c[nH]c4cnccc34)CC2)C(=O)Nc2cccc(Cl)c21` (stereo not drawn) [TCMDC-141177], for which the “% Inhibition” value amounted to 63.64%. Same read-out and setting: as for `CN(CCC1CCN(C(=O)/C=C/c2ccc(Cl)c(Cl)c2)CC1)C1CCC(c2c[nH]c3ccccc23)CC1` (stereo not drawn) [TCMDC-140107], the figure is 60.82%.

As for `CCC[C@@H]([C@@H](CC(C)C)C(=O)N[C@@H](CCCCNC(=O)OCc1ccccc1)C(=O)Nc1ncccn1)N(O)C=O` [TCMDC-137323], the “% Inhibition” value is 42.47%.

For the molecule `O=C(Nc1cccc(-c2ccc(-c3nc4ccc(C(F)(F)F)cc4[nH]3)cc2)c1)c1csnn1` [TCMDC-136905], the “% Inhibition” value is given as 5.589%. Take `CCCN1CCC2(CC1)NC(C(=O)NCCC(C)C)Cc1c2[nH]c2cc(Cl)ccc12` (stereo not drawn) [TCMDC-141295]: the “% Inhibition” value is -32.44%.

As for `CC1CCCC(C)N1C[C@@H](O)CNS(=O)(=O)c1cccc(C(F)(F)F)c1` (stereo partly drawn) [TCMDC-134258], the “% Inhibition” value is on record as 4.939%.

In the case of `O=C(CN1C(=O)CC1S(=O)(=O)Cc1ccco1)NCCCCCCc1ccc(F)cc1` (stereo not drawn) [TCMDC-139032], the “% Inhibition” value is given as 21.56%. Still for that read-out and setting: as for `c1cc(CNc2ncc(-c3ccsc3)c(-c3nccs3)n2)ccn1` [TCMDC-125371], the figure is 35.87%; as for `O=C(C=Cc1ccc(Cl)c(Cl)c1)NCCCCCN1CCC(CCNC(=O)C(c2ccccc2)c2ccccc2)CC1` [TCMDC-139570], 77.62%. In the case of `CCCN(CCC)CCCNc1ccc(C(=O)Nc2ccc(OCC)cc2)cc1[N+](=O)[O-]` [TCMDC-125691], the “% Inhibition” value came out at 12.73%.

In the case of `Oc1[nH]c2ccccc2c1N=NC(=S)N1CCOCC1` [TCMDC-124263], the “% Inhibition” value was found to be 29.38%.

`COc1ccc(-c2ccccc2OCCCNc2nc(NCCc3ccc(O)cc3)nc(N3CCNCC3)n2)cc1` [TCMDC-134136]: the “% Inhibition” value is given as 51.13%. Take `CCc1c(CCNCCCCCCNCCc2ccc([N+](=O)[O-])cc2)ccc(OC)c1OC` [TCMDC-132066]: the “% Inhibition” value was determined as 101.3%. For `CC(C)Sc1nc2c(c(=O)n1Cc1ccco1)C1(CCCCC1)Cc1ccccc1-2` [TCMDC-125100], the “% Inhibition” value is on record as 0.5988%. For `CC(=O)Nc1nc(C(=O)Nc2cccc(-c3ccc(-c4nc5c(C)cccc5[nH]4)cc3)c2)cs1` [TCMDC-137123], the “% Inhibition” value is listed as 80.9%. As to `CC(=O)NCCNCc1cccc(C(=O)NCc2cccc(C(F)(F)F)c2)c1` [TCMDC-140900], the “% Inhibition” value is on record as 22.07%. Turning to `Cc1cc(-c2ccc3c(c2)CCN(CCC2CCC(NC(=O)/C=C/c4cccc(F)c4)CC2)CC3)on1` (stereo not drawn) [TCMDC-139973], the “% Inhibition” value is -71.57%.

Regarding `CC(C)OC(=O)c1ccc(NC(=O)N[C@@H](Cc2ccc(O)cc2)C(=O)NC2CCC(CCN3C4CCC3c3ccccc34)CC2)cc1` (stereo partly drawn) [TCMDC-136163], the “% Inhibition” value came to 13.63%.

For `Cc1nc(NCCc2cnc[nH]2)cc(NCc2ccccc2)n1` [TCMDC-135164], the “% Inhibition” value was found to be -1.635%. As to `NC(N)=NN=CC(=O)Nc1cccc(C(F)(F)F)c1` [TCMDC-137563], the “% Inhibition” value was found to be 10.63%.

For the molecule `Clc1ccc(CNC2CCN(CC3CCCCC3)CC2)cc1` [TCMDC-141658], the “% Inhibition” value is recorded as -44.47%. Take `CCC1CN2CCc3c([nH]c4ccccc34)[C@@H]2C[C@@H]1CC1NCCc2cc(OC)c(OC)cc21` (stereo partly drawn) [TCMDC-142009]: under “% Inhibition”, the “% Inhibition” value is given as -17.31%.

`Cc1ccc2nc(C)cc(NN=Cc3cccc(Cl)c3)c2c1` [TCMDC-142063]: the “% Inhibition” value stood at 87.16%.

Turning to `Cc1nn(CC(C)C)c2sc(C(=O)N3CCN(S(=O)(=O)c4ccc(C#N)cc4)CC3)cc12` [TCMDC-125045], the “% Inhibition” value is recorded as 90.92%. Turning to `CC(C)CCN1CCCN(Cc2cccc(C(=O)Nc3ccc(C(C)(C)C)cc3)c2)CC1` [TCMDC-136605], the “% Inhibition” value is on record as -26.48%. For the molecule `CCOC(=O)c1ccc(NC(=O)Nc2ccc(-c3ccc(-c4nc5cccc(C)c5[nH]4)s3)cc2)cc1` [TCMDC-133259], the “% Inhibition” value is -10.61%. With `COc1ccc(Cl)cc1N1CCN(CCCNC(=O)c2ccc(-c3nc4c(C)cccc4[nH]3)s2)CC1` [TCMDC-140050], the “% Inhibition” value is -10.33%. On the same count and under the same terms, under `COc1ccc(C2CCN(CCN3CCC(NC(=O)c4cccc(-c5ccncc5)c4)CC3)CC2)c(OC)c1` [TCMDC-135431] stands -2.358%.

As to `O=C(NC1CCN(Cc2ccccc2)CC1)c1cccc(-c2cc3cc(Cl)c(Cl)cc3[nH]2)c1` [TCMDC-141290], the “% Inhibition” value was -1.614%.

Turning to `CC(C)[C@H](NCC(=O)c1ccccc1)C(=O)O` [TCMDC-131333], the “% Inhibition” value is recorded as 52.78%.

Consider `Cc1ccc2c(OCCN3CCC(Cc4ccc5c(c4)NC(=O)CO5)CC3)cc(F)cc2n1` [TCMDC-141356], for which the “% Inhibition” value amounted to 22.38%. As to `CCOC(=O)c1cc(Cl)cc(Cl)c1OCCCON1C(N)=NC(N)=NC1(C)C` [TCMDC-131703], the “% Inhibition” value was found to be 21.46%. Turning to `COc1ccc(-c2ccc3c(-c4cccc(S(C)(=O)=O)c4)cnc(N)c3c2)cc1` [TCMDC-134494], the “% Inhibition” value is 3.475%. For `COc1cc(Nc2nccc(N3CCC(NC(=O)c4cccc(C#N)c4)C3)n2)cc(OC)c1OC` (stereo not drawn) [TCMDC-133620], the “% Inhibition” value is 1.02%.

Turning to `O=C(c1cccc(-c2noc(C(F)(F)F)n2)c1)N1CCN(c2ccncc2)CC1` [TCMDC-132423], the “% Inhibition” value was 9.188%. Consider `FC(F)(F)c1cccc(Nc2nc(-c3ccccc3)nc3ncccc23)c1` [TCMDC-125597], for which the “% Inhibition” value amounted to 73.35%. With `CC(=O)Nc1nc(C(=O)Nc2cccc(-c3ccc(-c4nc5ccc(F)cc5[nH]4)cc3)c2)cs1` [TCMDC-137126], the “% Inhibition” value is on record as 7.232%.

In the case of `COc1ccc(CCNC(=O)c2ccccc2O)cc1-c1ccc(C(C)(C)C)cc1` [TCMDC-136182], the “% Inhibition” value was determined as 40.5%.

As to `COc1ccc2c(c1)CC(CNC[C@H](O)c1cccc(Cl)c1)CC2` (stereo partly drawn) [TCMDC-131994], the “% Inhibition” value was -12.5%. For the molecule `CC1(C)N=C(N)N=C(N)N1OCc1cccc(C#N)c1` [TCMDC-124037], the “% Inhibition” value is listed as -12.77%. With `Cc1ccc2c(c1)c(C1CCN(C(=O)c3ccc([N+](=O)[O-])o3)CC1)cn2C` [TCMDC-124787], the “% Inhibition” value worked out at 93.47%.

In the case of `c1cc(C2=NC3CCCCC3N2)ccc1OCCCCCOc1ccc(C2=NC3CCCCC3N2)cc1` (stereo not drawn) [TCMDC-137802], the “% Inhibition” value is listed as 132.6%. The same measure, in the same setting: as for `Cc1[nH]c2ccc(NS(C)(=O)=O)cc2c1C1CCN(CC2CCN(C(=O)/C=C/c3ccc(Cl)c(Cl)c3)CC2)CC1` [TCMDC-140125], the figure is -39.53%. As for `Cc1nc(N/C=C/c2ccc(O)cc2)cc(N2CCCC2)n1` [TCMDC-135162], the “% Inhibition” value is 20.32%. Take `O=C(C=Cc1ccc(-c2nc3ccccc3[nH]2)cc1)NC1CCN(Cc2ccccc2)CC1` [TCMDC-140400]: the “% Inhibition” value worked out at -89.03%. For the molecule `CC(C)(C)c1ccc(NC(=O)c2ccc(CN3CCCN(Cc4cccc(C#N)c4)CC3)cc2)cc1` [TCMDC-136430], the “% Inhibition” value was 8.252%. Consider `Cc1ccc2[nH]c(C)c(Br)c(=O)c2c1` [TCMDC-124347], for which the “% Inhibition” value is given as 65.99%. Consider `c1ccn2c(-c3ncnc(NCc4ccc5c(c4)CCO5)n3)cnc2c1` [TCMDC-135175], for which the “% Inhibition” value came to 28.7%. For `CS(=O)(=O)N(c1ccccc1)c1cc(C(=O)N[C@@H](Cc2ccccc2)[C@H](O)CNC2CCCCC2)cc(N2CCCC2=O)c1` [TCMDC-138850], the “% Inhibition” value is listed as 25.67%. Regarding `CCCc1cc(N2CCC(N3CCCC3)CC2)nc(Nc2ccc(OC)cc2)n1` [TCMDC-132387], the “% Inhibition” value was 2.102%. Still for that read-out and setting: as for `Oc1ccc(CCNc2nc(NCc3ccccc3-c3ccc(C(F)(F)F)cc3)nc(NC3CCNCC3)n2)cc1` [TCMDC-133387], the figure is 26.8%.
